PubChem BioAssay AID504580 (NMMLSC, 2011)
In all, about 2,000 compounds went through this assay and fewer than 10 were called active. These entries were drawn from the full list. Values without a mark were called inactive.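 Rule for the calls: active = compounds that quench the bead-bound fluorescent RNA probe, cutting fluorescence to under half of the solvent control; inactive = the rest.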

Assay: fluorescent RNA aptamer quenching, single concentration, confirmation, artefact control for GRK2 RNA aptamer inhibitor project, biochemical, single point, cherry pick 1, flow cytometry (AID 504580);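 note: counterscreen run without GRK2 so only probe quenching by compound is measured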
Conditions: Carboxyfluorescein RNA aptamer on beads, at 10 µM, active compounds read low

SMILES	fluorescence response (% of DMSO)
O=C(COC(=O)c1ccc(F)cc1F)Nc1ncccn1	95.8%
Cc1ccc(C(CNC(=O)Nc2cccc(C)c2)N2CCN(C)CC2)cc1 (stereo not drawn)	98%
CC(=O)c1ccc(OCC(O)CN2CCN(S(=O)(=O)c3cccc(Br)c3)CC2)cc1 (stereo not drawn)	142%
CN(Cc1ccccc1)C(=O)c1cccc(C(=O)N(C)Cc2ccccc2)c1	101%
OC(CN=c1sc2ccccc2n1CC(O)COc1ccccc1)COc1ccccc1 (stereo not drawn)	95.8%
O=C(Oc1ccc(Br)cc1)c1cccnc1	96.7%
O=C(NCC12CC3CC(C1)CC(CNC(=O)N1CCCC1)(C3)C2)N1CCCC1	98.2%
COCCn1c(C)cc(C(=O)CN2c3cccc4cccc(c34)S2(=O)=O)c1C	98%
CNS(=O)(=O)c1cccc(C(=O)NCC2CCCCC2)c1	101%
CCN1/C(=C/c2ccc3ccc(C)cc3[n+]2CC)Sc2ccccc21	142%
CC(C)CN(C(=O)c1cccc(S(=O)(=O)N2CCCCC2)c1)C1CCS(=O)(=O)C1 (stereo not drawn)	102%
COc1cc(C(=O)NCc2ccc3c(c2)cc(C)n3C)cc(OC)c1OC	96.5%
Cc1cc2cc(CNC(=O)c3cccs3)ccc2[nH]1	86.2%
COc1cccc(CN(C)CC(=O)Nc2sc3c(c2C#N)CCC3)c1	99.9%
Cc1nn(Cc2ccc(F)cc2)c(C)c1NC(=O)c1noc2c1CCc1ccccc1-2	97%
O=C(NCc1ccccc1Cl)c1ccc2c(=O)n(CC3CCCO3)c(=S)[nH]c2c1 (stereo not drawn)	95.6%
O=C(c1ccc(Cl)cc1)c1ccc(OCC(O)CN2CCCCC2)cc1 (stereo not drawn)	101%
Cn1c(=O)c2c(nc(N3CCOCC3)n2CCNC2=NCCC2)n(C)c1=O	99.8%
Cc1nc(Nc2ccccc2F)c2nnn(Cc3ccccc3Cl)c2n1	99.8%
Cc1cc(C(=O)NC2CCN(Cc3ccccc3)CC2)n[nH]1	96.6%
Cc1ccc(N2C(=O)C3N=NN(CC(=O)N4N=C(c5cccc6ccccc56)CC4c4ccccc4)C3C2=O)cc1 (stereo not drawn)	101%
CCCc1nc2ccccc2c(=O)n1NC(=O)c1c(O)c2ccccc2[nH]c1=O	101%
CCOC(=O)C1CCCN(Cc2nc(N)nc(Nc3ccc(C)cc3)n2)C1 (stereo not drawn)	80%
COc1ccc(-n2nc(C(=O)NCC(=O)N3CCCCCC3)c3ccccc3c2=O)cc1Cl	105%
COCCCNC(=O)CNC(=O)c1nn(-c2ccc(OC)cc2)c(=O)c2ccccc12	96.3%
O=C(c1cnn(-c2ccc(Cl)cc2)c1)c1ccccc1O	101%

SMILES	fluorescence response (% of DMSO)
CC(=O)N1CC[n+]2c(-c3ccc([N+](=O)[O-])cc3)csc21	103%
COc1ccc(NC(=O)CN(C)C(=O)c2cc(-c3ccc(C)o3)nc3ccccc23)cc1	100%
O=S(=O)(Nc1ccc(-c2ccc(N3CCOCC3)nn2)cc1)c1cc(Cl)ccc1Cl	108%
CCOCCCNC(=O)C(NC(=O)CNC(=O)c1ccccc1)c1ccc(OC)cc1 (stereo not drawn)	96%
CCC(=C/c1sc2ccc3ccccc3c2[n+]1C)/C=C1\Sc2ccc3ccccc3c2N1C	10.7% (active)
CSc1nc2ccccc2c(=O)n1Cc1ccc(F)cc1	100%
O=c1[nH]c(SCc2ccccc2)nnc1-c1ccccc1	98.2%
COc1ccc(Cl)cc1NC(=O)CCS(=O)(=O)c1cc2c(cc1C)NC(=O)CO2	99.6%
O=C(COc1ccccc1)NCCc1nc2ccccc2[nH]1	99.7%
Nc1ccc2nc3c(=O)[nH]c(=S)[nH]c3nc2c1	83.9%
CN(CC(=O)Nc1ccc(N2CCOCC2)cc1)CC(=O)Nc1ccccc1[N+](=O)[O-]	101%
CSc1ccc(/C=C2\NC(=O)NC2=O)cc1	95.8%
COc1ccc(Nc2nc(-c3cccnc3)nc3ccccc23)cn1	101%
Cc1ccccc1CN1CCN(CC(=O)NCc2ccccn2)C1=O	101%
CC(C)Cn1c(CN(Cc2ccccc2)Cc2ccccc2)nc2c1c(=O)n(C)c(=O)n2C	98%
Cc1ccc(S(=O)(=O)CCC(=O)Nc2nnc(CC(C)C)s2)cc1	99.8%
O=C(CCS(=O)(=O)c1ccc(Br)cc1)NCCc1ccc(Cl)cc1	102%
COc1ccccc1NC(=O)CSc1nc2sc3c(c2c(=O)n1-c1ccccc1)CCN(C)C3	94.8%
C/C(=N\OCC(=O)O)c1ccc(Cl)cc1	101%
COC(=O)c1ccc(C)c(NC(=O)C2CC(=O)N(C3CCCC(C)C3C)C2)c1 (stereo not drawn)	94.9%
O=C(NC(=O)c1cc(OCC(F)(F)F)ccc1OCC(F)(F)F)Nc1ccccc1	103%
CCOc1ccccc1C(=O)NCc1ccco1	96%
COc1cc(C(=O)OCC(=O)N(CC(C)C)C2CCS(=O)(=O)C2)ccc1OCC(C)C (stereo not drawn)	91.4%
O=C(CCNC(=O)c1ccccc1)NN=Cc1ccc(Br)o1	96.6%
C/C(=N\Nc1nc2ccccc2[nH]1)c1cccs1	92.8%
Cc1nc(C(=O)NCc2ccccc2)sc1C1(C)CC(c2cccnc2)=NO1 (stereo not drawn)	97.1%

SMILES	fluorescence response (% of DMSO)
CC(NC(=O)C1CCCN(S(=O)(=O)c2ccc(-n3cnnn3)cc2)C1)c1ccc(F)cc1 (stereo not drawn)	105%
O=C(NNc1ncnc2c1cnn2-c1ccccc1)c1ccco1	97.9%
CCCCn1nc(C(=O)OCC(=O)Nc2sccc2C(N)=O)c2ccccc2c1=O	99.8%
COc1ccc(C(=O)NCCNc2ccc([N+](=O)[O-])cn2)cc1	99.4%
Cc1csc(=O)n1CC(=O)OCC(=O)N(CC(C)C)c1c(N)n(Cc2ccccc2)c(=O)[nH]c1=O	99.2%
CCN1/C(=C\c2ccc3ccccc3[n+]2CC)Sc2cc(C)ccc21	173%
COC(=O)N/N=C/c1ccc(/C=N/NC(=O)OC)cc1	100%
O=C(Nc1ccc(-c2nnc(-c3ccccc3)o2)cc1)c1ccc(Br)o1	98.8%
Cc1ccccc1-c1nnn(CC(=O)c2ccc(S(=O)(=O)N3CCCC3)cc2)n1	96.4%
C=C(C)C(=O)Nc1cccc(C2=NOC3(C2)C[C@H](C(N)=O)N(C(=O)C(c2ccccc2)c2ccccc2)C3)c1 (stereo partly drawn)	102%
NC(=O)C1CCN(C(=O)c2ccc3c(=O)n(Cc4cccc(Br)c4)c(=S)[nH]c3c2)CC1	98.1%
CCOC(=O)c1sc2nc(CSc3ccccc3)[nH]c(=O)c2c1C	106%
COc1ccc(N2CCN(C(CNS(=O)(=O)c3ccc(C)cc3)c3ccccc3)CC2)cc1 (stereo not drawn)	98.2%
O=C(Nc1nnc(-c2ccccc2)o1)c1cccc(S(=O)(=O)N2CCOCC2)c1	101%
Cc1cccc(NC(=O)C2CCCN(C(=O)NCc3ccccc3)C2)c1C (stereo not drawn)	102%
O=C(NCc1ccccc1)c1cccc(NC(=O)C2CCCCC2)c1	98%
CCN1C(=O)[C@H]2[C@@H](c3ccc(-c4ccc(OC)cc4)cc3)N[C@@](Cc3ccccc3)(C(=O)OC)[C@H]2C1=O	96.4%
O=C(O)c1ccc2c(c1)C(=O)N(c1ccc(/C=C/C(=O)c3ccccc3)cc1)C2=O	99.8%
Cc1cc(/C=C2\SC(=O)N(C)C2=O)c(C)n1-c1cccc(C(=O)O)c1	96.6%
COc1ccc(Nc2cc(Sc3ccc(OC)cc3)ncn2)cc1	101%
O=C(c1cc2cc(F)ccc2[nH]1)N1CCN(c2ccc(F)cc2)CC1	97.9%
CCOC(=O)C(C)n1cnc2scc(-c3ccc(C)c(C)c3)c2c1=O (stereo not drawn)	95.4%
Cc1ccc(-c2nn(-c3ccccc3)cc2/C=C2\SC(=S)N(CCCCCC(=O)O)C2=O)o1	136%
O=C1C2N=NN(CC(=O)N3N=C(c4cccc5ccccc45)CC3c3ccccc3)C2C(=O)N1c1ccccc1 (stereo not drawn)	91.2%
CN/C(=C\[N+](=O)[O-])NCCSCc1csc(CN(C)C)n1	99.2%
Cn1c(=O)[nH]c(=O)c2c1nc(N1CCN(C(c3ccccc3)c3ccccc3)CC1)n2CCO	98.3%
